hcDAF-12 act: H. contortus DAF-12 activation, primary screen; HEK293 hcDAF-12 lit1-tk-luc reporter, luminescence; 0% DMSO, 100% Δ7-dafachronic acid; activation, % at 6.8 µM; hit rate 1.4% among 370,000; AID 652067;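 active = activation above the mean of all tested compounds plus 3 SD, cut at about 5.5% in these data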
hgDAF-12 ag: agonists of H. glycines DAF-12 nuclear receptor; hit rate 1.8% among 370,000; AID 687014; activation, % at 6.8 µM; HEK293 GAL4-hgDAF12 UAS-luciferase reporter, agonist luminescence; normalized to butyrate control;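 active = activation above a cutoff set at the mean of all screened compounds plus 3 SD, cut at about 10% in these data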
DAX1 inh-1: blocks DAX1 repression of SF-1 activated StAR promoter; HEK293T StAR-luciferase reporter, SF-1/DAX-1 repression relief; inhibition, % at 6.8 µM; hit rate 1.1% among 370,000; AID 652010;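 active = inhibition above the mean over all tested compounds plus 3 SD, cut at about 3.6% in these data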;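 note: higher inhibition means more luminescence from relief of DAX-1 repression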
DAX1 inh-2: inhibits human nuclear receptor DAX1; inhibition, % at 6.75 µM; AID 504766; P51843; HEK293 Gal4-DAX1 luciferase reporter, luminescence; hit rate 0.99% among 340,000;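 active = inhibition above the mean over all tested compounds plus 3 SD, cut at about 4.2% in these data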;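 note: inhibition shows as a rise in luminescence from relieved DAX1 repression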
AHR act: activators of human aryl hydrocarbon receptor. P35869. AHR-responsive luciferase reporter cells, luminescence. activation, % at 5 µM. hit rate 2.5% among 320,000. AID 2796; in the data active = activation above about 47%
Target sequence (P35869 whole entry, looked up): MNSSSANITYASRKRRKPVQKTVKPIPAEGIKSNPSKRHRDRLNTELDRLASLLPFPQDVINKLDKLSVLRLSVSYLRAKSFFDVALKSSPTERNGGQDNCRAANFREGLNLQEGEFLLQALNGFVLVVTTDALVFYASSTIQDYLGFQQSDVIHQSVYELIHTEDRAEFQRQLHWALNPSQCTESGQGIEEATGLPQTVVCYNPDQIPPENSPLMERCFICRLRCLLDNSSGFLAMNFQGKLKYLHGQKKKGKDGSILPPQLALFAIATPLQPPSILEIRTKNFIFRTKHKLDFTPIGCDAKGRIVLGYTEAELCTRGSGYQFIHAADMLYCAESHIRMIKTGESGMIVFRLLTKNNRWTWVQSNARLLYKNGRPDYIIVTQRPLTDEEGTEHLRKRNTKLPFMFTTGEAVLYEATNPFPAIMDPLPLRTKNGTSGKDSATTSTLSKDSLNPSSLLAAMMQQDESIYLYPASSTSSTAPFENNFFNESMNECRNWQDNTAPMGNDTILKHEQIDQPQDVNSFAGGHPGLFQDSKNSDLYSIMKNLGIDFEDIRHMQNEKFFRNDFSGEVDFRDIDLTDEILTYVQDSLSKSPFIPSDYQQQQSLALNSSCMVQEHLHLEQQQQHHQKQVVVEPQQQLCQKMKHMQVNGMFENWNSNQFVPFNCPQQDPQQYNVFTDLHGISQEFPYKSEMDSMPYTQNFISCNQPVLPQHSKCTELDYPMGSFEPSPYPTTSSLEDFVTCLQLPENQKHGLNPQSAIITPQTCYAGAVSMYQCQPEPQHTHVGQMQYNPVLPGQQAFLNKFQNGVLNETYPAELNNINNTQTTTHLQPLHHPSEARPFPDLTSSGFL
ssDAF12 agonist: activates DAF-12 receptor from parasite S. stercoralis; HEK293 ssDAF-12/GRIP1 lit1-tk-luc reporter, luminescence; % of 3 µM dafachronic acid response; activation, % at 6.8 µM; hit rate 1% among 370,000; AID 652126;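 active = activation above the mean over all tested compounds plus 3 SD, cut at about 0.9% in these data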
LXR ag: activates human LXR-beta, counter-screen for hcDAF-12 agonists; shares compounds with hcDAF-12 act; HEK293 Gal4-LXR tk-luc reporter, luminescence, 24 h; normalized: DMSO 0%, positive control 100%; activation, % at 6.8 µM; 3,400 tested, under 10 active;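 active = mean percent activation of the reporter above a cutoff set as the average over tested compounds plus their standard deviation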
hcDAF12 ag: confirmation of H. contortus DAF-12 agonists; shares compounds with hcDAF-12 act; HEK293 hcDAF-12 lit1-tk-luc reporter, luminescence; % of Δ7-dafachronic acid response; activation, % at 6.8 µM; AID 743032; hit rate 61% among 3,400;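 active = mean activation across triplicate tests above the threshold derived from the earlier primary screen, cut at about 5.5% in these data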
Numbers stand for hits; - = inactive; . = not tested or not shown. Only some compounds are listed: those with a hit (about 5.7% of all), similar ones and a draw of the others.

SMILES	hcDAF-12 act	hgDAF-12 ag	DAX1 inh-1	DAX1 inh-2	AHR act	ssDAF12 agonist	LXR ag	hcDAF12 ag
Cc1ccc2nc(COC(=O)c3cnccn3)cc(=O)n2c1	-	-	-	-	-	-	.	.
Cc1nnc(SCC(=O)NCC2CCCO2)n1Cc1ccccc1 (stereo not drawn)	-	-	-	-	-	-	.	.
O=C1c2cccc3c(N4CCOCC4)c([N+](=O)[O-])cc(c23)C(=O)N1c1cccc2ccccc12	6.8	-	-	-	-	-	-	-
Cc1cc2ccccc2n1CCNC(=O)c1ccc(Br)o1	8.0	-	-	-	-	-	-	-
Cn1c2ccc(Cl)cc2c2nc3ccccc3nc21	8.8	12	-	-	56	2.4	-	8.5
CN(C)c1ccc(N=Cc2nc(-c3ccccc3)oc2OC(=O)c2cccc(Br)c2)cc1	6.7	-	-	-	-	2.1	-	-
COc1cc2c(cc1NC(=O)C(Cl)Cl)-c1ccc(NC(=O)C(Cl)Cl)cc1C2	-	-	-	-	.	-	.	.
Fc1cccc(-c2nnn3c2nc(Cl)c2ccccc23)c1	8.3	11.7	-	-	.	-	-	6.4
Nc1[nH]c2cc(C(F)(F)F)ccc2c1C(=O)NCc1ccc(F)cc1	7.0	-	-	.	.	-	-	-
CC(=O)Nc1ccc(NC(=O)CSc2nnc(NC(=O)C3CC(=O)N(c4ccc(F)cc4)C3)s2)cc1 (stereo not drawn)	-	-	-	-	-	-	.	.
COc1ccccc1/C=C/C(=O)N1CCC(c2ccccc2)C1 (stereo not drawn)	6.7	11.6	-	-	66.0	1.0	-	-
Cc1nc2ccc(C(=O)N(C)Cc3ccccc3)cn2c1N(C)C(=O)CCc1ccccc1	-	-	-	.	.	-	.	.
O=C(NC1=NCCS1)c1ccccc1	-	-	-	-	-	-	.	.
COc1cc(C(C#N)N2N=C(c3ccccc3)CC2c2ccccc2)ccc1O (stereo not drawn)	7.9	12	-	-	-	1.4	-	-
Oc1ccc(-c2cn3cc(C(F)(F)F)ccc3n2)cc1	7.7	12	-	-	-	-	-	9.0
O=C(Nc1ccccc1)c1ccc(NCC2CCCO2)c([N+](=O)[O-])c1 (stereo not drawn)	-	-	-	-	-	-	.	.
CCN(CC)C(=O)CC[C@H]1CC[C@]2(CCCN(C(=O)C3CCCC3)C2)O1	-	-	-	.	.	-	.	.
CC(C)(C)S(=O)N1C[C@@H]2CC(=O)C(CCO)=C2[C@H]1CCO (stereo partly drawn)	-	-	-	.	.	-	.	.
CC1=NN(C(N)=S)C(=O)C1N=Nc1ccc(C)cc1C (stereo not drawn)	12	11	-	.	67	1.2	-	13
CSc1ccc(C=NNC(=O)c2cc(-c3ccc(Cl)cc3)n[nH]2)cc1	-	-	-	.	.	-	.	.
CCCS(=O)(=O)n1nc(-c2ccccc2)cc1N	9.9	-	-	-	-	-	-	-
Clc1ccccc1C1SCC2Nc3ccccc3CN21 (stereo not drawn)	7.1	-	-	-	-	-	-	7.1
CC(=O)N(C)c1ccc(N=Nc2c(C)[nH]n(-c3ccccc3)c2=O)cc1	-	-	-	-	-	-	.	.
O=C(O)c1cccnc1SC1CC(=O)N(c2ccccc2)C1=O (stereo not drawn)	-	-	-	-	-	-	.	.
Fc1ccc(-c2nc3ccc(Cl)cn3c2Cc2ccsc2)cc1	-	-	-	.	.	-	.	.
SMILES	hcDAF-12 act	hgDAF-12 ag	DAX1 inh-1	DAX1 inh-2	AHR act	ssDAF12 agonist	LXR ag	hcDAF12 ag
COc1ccc(S(=O)(=O)N2CCN(C(=O)c3cccnc3)CC2)cc1OC	-	-	-	-	-	-	.	.
O=C(/C=C/c1ccc2c(c1)OCO2)Nc1nc(-c2ccccc2)cs1	-	-	-	-	-	-	.	.
Cc1ccc(NCc2nc3ccccc3n2C)c(C)c1	11.6	11.6	3.7	-	76.3	-	-	10.9
Oc1ccccc1/C=N/NC(=S)NC1CC2CC1C1C=CCC21 (stereo not drawn)	-	-	-	-	-	-	.	.
O=C(CCc1nnc2n(Cc3ccccc3)c(=O)c3ccccc3n12)NCCN1CCOCC1	-	-	-	-	-	-	.	.
O=C(Nc1ccc(F)c([N+](=O)[O-])c1)C(=O)c1c(O)[nH]c2ccccc12	6.9	-	-	-	-	-	-	-
O=C(COC(=O)c1ncc(Cl)c(Cl)c1Cl)Nc1cccnc1Cl	-	-	-	-	-	-	.	.
COc1ccccc1C(=O)Nc1ccc(Br)cc1C	7.0	11.1	-	-	-	-	-	9.6
Nc1nonc1-n1nnc(C(=O)N/N=C/c2ccncc2)c1-c1ccccc1	-	-	-	-	-	-	.	.
COc1ccc(NC(=O)c2sc(SC)nc2N)cc1	7.3	13	-	-	-	1.3	-	9.2
O=C(COC(=O)[C@H](Cc1ccccc1)NC(=O)c1ccco1)Nc1ccccc1OC(F)F	-	-	-	-	-	-	.	.
CCN(CC)CCn1nc2c3c(cccc3c1=O)-c1ccccc1-2	11	-	-	-	-	23	-	9.5
Cn1c(=O)c(-c2cc(Br)ccc2N)nc2ccccc21	10.9	-	-	-	-	1.2	-	12.5
Cc1ccccc1N1CCN(C(=O)CCn2nnc3ccccc32)CC1	8.5	13	-	.	.	-	-	6.4
COc1cccc(Nc2nnc(SCc3nc4ccccc4s3)s2)c1	7.0	-	-	-	66.6	-	-	10.5
COc1cccc(C(N)=O)c1OC(=O)Cc1ccccc1F	-	-	-	-	-	-	.	.
O=S1(=O)CC(N2CCCC2)CN1C1CCCC1 (stereo not drawn)	-	-	-	.	.	-	.	.
O=C(O)c1cc(-c2ccc(-c3ccc(F)cc3)o2)nc2ccccc12	13	11	-	-	-	-	-	6.8
NC(=S)N/N=C/c1ccc(-c2ccc(Cl)c(Cl)c2)o1	7.1	-	-	-	48	1.4	-	9.9
Cn1nnnc1SCc1nc2ccccc2s1	8.7	-	-	-	-	2.1	-	8.5
Cc1cc(C(=O)Cn2nnc3ccccc3c2=O)c(C)n1Cc1cccs1	8.4	-	-	-	-	0.9	-	12
Cc1occc1C(=O)N/N=C/C(Br)=C\c1ccccc1	8.8	10.9	-	-	-	-	-	-
COc1cc(OC)cc(C(=O)OCC(=O)Nc2nnc(-c3ccccc3)o2)c1	-	-	-	-	.	-	.	.

Compound activity deposited in PubChem BioAssay by The Scripps Research Institute Molecular Screening Center.
